Measurements: article PMC4336329 (PLoS ONE, 2015)
Screen size: about 310,000 compounds; about 14,000 (4.5%) showed an effect of 50% or more. The effect is printed as a negative number. Shown is part of a subset that was picked to be rich in strong results.

target: human ether-à-go-go-related gene (hERG) potassium channel (human, UniProt Q12809); experiment: primary screen, population patch clamp on CHO cells stably expressing hERG; higher = less effect of the substance
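Also: peak tail current of the secondary pulse compared with the same well before compound.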

Sequence of human ether-à-go-go-related gene (hERG) potassium channel (Q12809 whole entry, looked up): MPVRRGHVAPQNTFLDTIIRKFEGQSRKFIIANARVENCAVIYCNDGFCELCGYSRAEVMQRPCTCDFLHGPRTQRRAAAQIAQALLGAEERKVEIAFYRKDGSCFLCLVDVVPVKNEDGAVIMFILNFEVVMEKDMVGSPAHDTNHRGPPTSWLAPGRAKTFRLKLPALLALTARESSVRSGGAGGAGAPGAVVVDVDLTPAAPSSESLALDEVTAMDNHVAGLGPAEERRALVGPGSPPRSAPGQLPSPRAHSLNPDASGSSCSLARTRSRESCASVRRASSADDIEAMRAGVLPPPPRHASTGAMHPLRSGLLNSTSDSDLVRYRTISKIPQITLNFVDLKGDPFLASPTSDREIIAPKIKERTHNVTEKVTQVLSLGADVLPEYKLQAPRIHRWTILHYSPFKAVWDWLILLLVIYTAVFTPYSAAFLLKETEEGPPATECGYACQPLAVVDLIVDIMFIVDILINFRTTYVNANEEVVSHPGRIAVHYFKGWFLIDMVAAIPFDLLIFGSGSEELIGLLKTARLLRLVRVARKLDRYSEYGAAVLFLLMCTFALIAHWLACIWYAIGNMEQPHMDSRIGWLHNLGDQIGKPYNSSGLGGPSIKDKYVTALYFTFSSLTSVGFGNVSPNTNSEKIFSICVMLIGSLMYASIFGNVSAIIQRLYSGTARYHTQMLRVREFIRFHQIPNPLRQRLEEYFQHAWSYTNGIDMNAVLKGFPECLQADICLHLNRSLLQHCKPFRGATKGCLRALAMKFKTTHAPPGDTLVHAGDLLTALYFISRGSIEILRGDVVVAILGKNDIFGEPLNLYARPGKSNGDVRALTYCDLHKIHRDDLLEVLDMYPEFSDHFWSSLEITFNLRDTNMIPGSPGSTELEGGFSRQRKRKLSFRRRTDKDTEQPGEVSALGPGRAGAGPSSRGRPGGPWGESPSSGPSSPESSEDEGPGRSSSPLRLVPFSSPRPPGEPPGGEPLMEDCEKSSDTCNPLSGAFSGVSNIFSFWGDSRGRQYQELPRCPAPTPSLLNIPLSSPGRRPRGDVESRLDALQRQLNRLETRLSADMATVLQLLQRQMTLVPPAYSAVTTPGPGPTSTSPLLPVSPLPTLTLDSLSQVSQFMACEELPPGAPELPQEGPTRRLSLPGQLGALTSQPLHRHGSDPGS

| SMILES | hERG current change (%, negative = inhibition) at 10uM |
| --- | --- |
| O=C(C1CCOCC1)N1CCC(CO)(CCc2ccccc2)CC1 | 5.29% |
| C=C(C)CNC(=S)N/N=C1\CCCCc2ccccc21 | -60.3% |
| C[C@@H](C(=O)O)[C@H]1C[C@]1(C)[C@H](NC(=O)OCc1ccccc1)c1ccccc1 | 4.41% |
| NC(=O)c1ccc(-c2noc(-c3cccc(Cl)c3)n2)cc1 | 19.4% |
| COC(=O)C(CC(C)C)NC(=O)c1ccc([N+](=O)[O-])cc1 (stereo not shown) | -23.2% |
| O=[N+]([O-])/C=C1/NCCN1Cc1ccc(Cl)nc1 | -1.96% |
| Cc1ccc(C(=O)Nc2ccc(S(=O)(=O)Nc3ncccn3)cc2)cc1[N+](=O)[O-] | 13.4% |
| COCCN(CCOC)C(=S)Nc1ccccc1Cl | 6.62% |
| Br.CCCCN1C2=NCCCN2c2ccccc21 | -54.5% |
| CN1C[C@@H]2C(c3ccc(C(F)(F)F)cc3)C3(c4ccccc4)CC2(C3)[C@H]1c1ccccc1 (stereo partly shown) | -1.14% |
| C#CCNC(=O)C1=C[C@H](c2cn(C(C)=O)c3ccccc23)[C@@H](CCCO)[C@H](OCC)O1 | -36.9% |
| CCC[N+](CC#Cc1ccccc1)(CCC)CC(=O)OC | 9.58% |
| CCOc1ccc(OCCC(=O)OCC(=O)NC2CCCCC2)cc1 | 11.4% |
| COc1ccccc1N/C=C/c1onc(C)c1[N+](=O)[O-] | 1.63% |
| CC(=O)c1c(C)[nH]c(C(=O)OCc2ccccc2)c1C | -3.71% |
| O=C(Cn1cnc2scc(-c3cccc([N+](=O)[O-])c3)c2c1=O)NCc1ccco1 | -54% |
| Br.c1ccc(-c2ccccc2OCc2nnc3n2CCC3)cc1 | 16.3% |
| CCOC(=O)CNC(=O)c1ccc(C)cc1 | 4.88% |
| O=C(NCc1ccccc1)c1ccc(F)c(S(=O)(=O)N2CCOCC2)c1 | -17.4% |
| COc1ccc(N2CN=C3SCC(=O)N3C2)cc1 | 11.5% |
| CC(C(=O)NCC1CCCO1)n1cccc1C(=O)c1ccccc1 (stereo not shown) | 15.1% |
| NC(=O)CN(C/C=C/c1ccccc1)C/C=C/c1ccccc1 | 20.6% |

| SMILES | hERG current change (%, negative = inhibition) at 10uM |
| --- | --- |
| Cc1ccc(-n2c(N)cc(=O)nc2SCC(=O)N2CCN(c3ccccc3)CC2)cc1 | -0.877% |
| CCC(CC)NC(=O)c1cc(S(=O)(=O)N2CCCCC2)ccc1N1CCOCC1 | -20.3% |
| O=C(NCCc1ccc(OC(F)F)cc1)C1CC(=O)N(c2ccc3c(c2)OCCO3)C1 (stereo not shown) | -47.6% |
| CCOC(=O)C1CCN(C(=O)c2cc(OCC)c(OCC)c(OCC)c2)CC1 | -3.3% |
| Cc1nc2c3ccccc3nc(NNC(=O)CCC(=O)N3CCN(c4ccccc4)CC3)n2n1 | -28.5% |
| COc1ccc(OC)c2[nH]c(=O)c(CCNC(=O)c3ccc4c(c3)OCO4)cc12 | -10.2% |
| Cc1nnc(Nc2ccc3c(c2)ncn3C)c2ccccc12 | 0.0649% |
| CCN(CC)CCNC(=O)C(=O)Nc1ccc2c(c1)N(S(=O)(=O)c1cccs1)CCC2 | -78.2% |
| CC(C)(C)NC(=O)Cn1nnc(-c2ccc(Cl)cc2)n1 | 2.32% |
| CCCC(=O)OC(C(=O)Nc1cc(C(F)(F)F)ccc1Cl)c1ccccc1 (stereo not shown) | -9.58% |
| COc1ccc(Cn2c(=N)c(C(=O)NC3CCCCC3)cc3c(=O)n4ccccc4nc32)cc1 | -68.9% |
| CC1=NN(C(=O)c2cccc(Cn3nc(C)c([N+](=O)[O-])c3C)c2)C(O)(C(F)(F)F)C1 (stereo not shown) | 0.484% |
| CC1CCCN(C(=O)CCS(=O)(=O)c2ccc3c(c2)n(C)c(=O)c(=O)n3C)C1 (stereo not shown) | 1.25% |
| O=C(NNC(=O)C1CC(=O)N(Cc2ccccc2)C1)c1ccc(F)cc1 (stereo not shown) | 2.46% |
| O=C(Nc1cccc(Cl)c1N1CCOCC1)c1ccc([N+](=O)[O-])o1 | 2.67% |
| Cc1sc2nc(CN3CCCCC3)nc(N3CCN(C(=O)c4ccco4)CC3)c2c1C | -75% |
| COc1ccc(CCN(C(=O)c2ccco2)C(C(=O)NC2CCCC2)c2ccncc2)cc1OC (stereo not shown) | -55% |
| COc1ccc(S(=O)(=O)Nc2cc(C(C)C)c(O)cc2C)cc1 | -2.38% |
| CC1CCN(C(=O)c2[nH]cnc2C(=O)NC2CCN(C(=O)OC(C)(C)C)CC2)CC1 | 9.62% |
| O=C1CC(N2CCN(c3ccccn3)CC2)C(=O)N1c1ccc(F)cc1 (stereo not shown) | 14.7% |
| COc1cccc(CNC(=O)CCC(=O)n2ncc3cc(C)ccc32)c1OC | 3.67% |
| CCc1cc2c(cc3c(=O)n(CC(=O)N4CCN(C)CC4)ncn32)s1 | -14.3% |

| SMILES | hERG current change (%, negative = inhibition) at 10uM |
| --- | --- |
| COc1ccc(C(C(=O)NC2CCCCC2)N(C(=O)c2ccco2)c2ccccc2C(C)=O)cc1OC (stereo not shown) | 9.15% |
| Cc1onc(-c2c(F)cccc2Cl)c1C(=O)ONC(=O)c1ccccc1 | 8.85% |
| Cc1cc(C)c(OCCN2CCCC2)c(Cl)c1 | -42.1% |
| CN(Cc1cnccn1)Cc1cn(Cc2ccccc2)nc1-c1ccc2c(c1)OCO2 | -23% |
| CC(C)Cn1c(=O)c2c(nc3n2CCCN3CCc2ccccc2)n(C)c1=O | -76% |
| CC1(C)CC(=O)c2c(O)cc(OCC(=O)Nc3ccc(CCO)cc3)cc2O1 | -21.4% |
| COc1ccc(S(=O)(=O)NNC(=O)Nc2ccc(C)cc2C)c(OC)c1 | -1.37% |
| C=CCn1c(SCC(N)=O)nnc1-c1ccccc1O | 0.103% |
| O=[N+]([O-])c1cccnc1N1CCC(c2cc(-c3cccc(C(F)(F)F)c3)n[nH]2)CC1 | -13.7% |
| Cl.OC(CNCc1ccccc1)COCc1ccc(Cl)cc1 (stereo not shown) | -50.3% |
| COC(=O)c1coc(-c2ccc(C)cc2)c1C(=O)OC | 1.6% |
| C=CCn1c(SCC(=O)N(C)C2CCS(=O)(=O)C2)nc2ccccc2c1=O (stereo not shown) | -50% |
| Cc1ccc(S(=O)(=O)N(Cc2ccc(F)cc2)Cc2ccco2)cc1 | 2.28% |
| COc1ccccc1/C=C/C=N/NC(=O)CN1CCN(S(=O)(=O)c2ccc(C)cc2)CC1 | -50.2% |
| CCN(CC)S(=O)(=O)c1cccc(-c2nnc(SCC(=O)NC)n2CCc2ccccc2)c1 | -27.3% |
| O=C(NN1C(=O)C2C3C=CC([C@H]4CC34)[C@@H]2C1=O)c1ccc(Br)cc1 (stereo partly shown) | 8.18% |
| O=c1c2ccccc2nc(/C=C/c2ccccn2)n1-c1ccccc1 | 10.9% |
| CCC1=Nc2ccc(Br)cc2C(c2ccccc2)N1CC(=O)OC (stereo not shown) | -59.1% |
| COCCCNc1nc(-c2ccncc2)nc2ccccc12 | -15.5% |
| O=C(O)CC(CC(=O)Nc1ccccc1C(=O)O)c1ccccc1 (stereo not shown) | 3.3% |
| CC(=O)c1ccc(NC(=O)C(C)Nc2ccc(Cl)cc2)cc1 (stereo not shown) | -4.45% |
| CNC(=O)c1c2c(nc3ccc(Br)cc13)CCCC2 | 1.9% |

| SMILES | hERG current change (%, negative = inhibition) at 10uM |
| --- | --- |
| CN1CCN(c2ccc(NC(=O)c3cccc(OCc4ccccc4)c3)cc2)CC1 | -8.95% |
| Cl.OC(COc1ccc(Cl)cc1)CN1CCCCC1 (stereo not shown) | -61.9% |
| CCC(=O)N1CCN(c2ccc(NC(=S)NC(=O)c3cccc([N+](=O)[O-])c3)cc2)CC1 | 2.13% |
| O=C(NCCc1cccc(F)c1)C1CCCN(c2nc3ccccc3s2)C1 (stereo not shown) | 7.76% |
| O=C(C1CCCCC1)N1CCCC(c2nc3c(nnn3Cc3ccccc3)c(=O)[nH]2)C1 (stereo not shown) | -8.73% |
| O=C(CNC(=O)c1ccco1)Nc1cccc(Cl)c1 | -10.8% |
| Cc1ccc2nc(C)c3c(c2c1)SCC3 | -27.4% |
| CC(C)Nc1ccc(Cl)cc1[N+](=O)[O-] | 14.3% |
| CCn1c(-c2cc(-c3ccc(OC(C)C)cc3)nc3ccccc23)n[nH]c1=S | 2.71% |
| Cc1ccccc1NC(=O)c1ccc(CN2CCC(Cc3ccccc3)CC2)cc1 | -52.2% |
| CN(CCOc1ccc(Cl)cc1)CC(O)c1ccccc1.O=C(O)C(=O)O (stereo not shown) | -60.4% |
| Cn1cc(CN2CCC(C(=O)N3CCCC3)CC2)c(-c2ccccc2F)n1 | -4.8% |
| CCc1ccc(OCC(O)CN2CCN(c3ccccn3)CC2)cc1.Cl (stereo not shown) | -67.4% |
| Br.Cn1c(=N)n(CC(=O)c2ccc(Cl)c(Cl)c2)c2ccccc21 | -64.1% |
| COCCN(CC1CCCN(C2Cc3ccccc3C2)C1)C(=O)CCC(N)=O (stereo not shown) | -75.1% |
| COc1cccc(-c2cc(C(F)(F)F)nc(-n3ccc([N+](=O)[O-])n3)n2)c1 | -6.33% |
| COc1ccccc1C(=O)C1CCCN(C(=O)c2ccccc2Cl)C1 (stereo not shown) | 10.4% |
| Cc1nnc(SCC2=C(C(=O)O)N3C(=O)C(NC(=O)Cn4ncc(Cl)c4C)C3SC2)s1 (stereo not shown) | 26.9% |
| CCC1=NN2C(=N)/C(=C\c3cccn3-c3ccc(C)cc3C)C(=O)N=C2S1 | -5.33% |
| Cn1cnnc1SCC(=O)Nc1nc(-c2ccccc2)cs1 | -4.33% |
| O=C(CCc1ccc(S(=O)(=O)N2CCOCC2)cc1)N/N=C/c1ccc(O)c(O)c1O | 18.9% |
| COCCn1cnnc1SCC(=O)Nc1cccc(S(=O)(=O)N2CCCCC2)c1 | -17.8% |
